Measured values: PubChem BioAssay AID1159580 (chemical genetic matrix, 2015)
Values joined by “and” are separate entries in the source; they are usually repeats but may differ in a detail not shown here. Equal entries are not always repeated. Out of some 5,500 compounds screened, about 2,000 (36%) were called active. Roughly 18% stayed inconclusive and do not appear here. Cut-off read from the data, not from the text of the source: active = normalized growth mostly below about 0.91 (no sharp cut-off); inconclusive = no clear call, values can overlap the other calls; inactive = mostly above about 0.92. Some of the results follow.

Test: chemical genetic growth profiling, strain panel (AID 1159580);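 note: tested at 20 µM; growth read once vehicle control cultures reached saturation at 30 °C; 1 = growth at the plate median or of vehicle wells; lower values mean less growth of the strain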
Details: S. cerevisiae deletion strains, growth OD

Measured: normalized growth

CC(C)CC1C(=O)N2CCC[C@H]2C2(O)O[C@](NC(=O)C3C=C4c5cccc6[nH]c(Br)c(c56)C[C@H]4N(C)C3)(C(C)C)C(=O)N12 (stereo partly specified)
inactive: locus YAL013W, strain DEP1, stronger effect = lower value 0.989 | locus YAL021C, strain ccr4, stronger effect = lower value 0.976 | locus YAL026C, strain drs2, stronger effect = lower value 0.991 | locus YAL030W, strain snc1, stronger effect = lower value 0.998 | locus YBL061C, strain skt5, stronger effect = lower value 0.987 | locus YBR009C, strain hhf1, stronger effect = lower value 0.996 | locus YBR021W, strain FUR4, stronger effect = lower value 0.996 | locus YBR023C, strain chs3, stronger effect = lower value 0.992 | locus YBR171W, strain sec66, stronger effect = lower value 0.981 | locus YBR229C, strain ROT2, stronger effect = lower value 0.993 | locus YBR231C, strain swc5, stronger effect = lower value 0.968 | locus YBR279W, strain paf1, stronger effect = lower value 0.988 | locus YCL011C, strain gbp2, stronger effect = lower value 0.976 | locus YCL016C, strain dcc1, stronger effect = lower value 0.995 | locus YCL029C, strain bik1, stronger effect = lower value 0.961 | locus YCL069W, strain vba3, stronger effect = lower value 0.997 | locus YCR088W, strain abp1, stronger effect = lower value 0.99 | locus YDL005C, strain med2, stronger effect = lower value 0.987 | locus YDL035C, strain GPR1, stronger effect = lower value 0.993 | locus YDL040C, strain nat1, stronger effect = lower value 0.984 | locus YDL074C, strain BRE1, stronger effect = lower value 0.974 | locus YDL101C, strain DUN1, stronger effect = lower value 0.988 | locus YDL134C, strain PPH21, stronger effect = lower value 0.992 | locus YDL185W, strain tfp1, stronger effect = lower value 0.947 | locus YDL192W, strain arf1, stronger effect = lower value 0.965 | locus YDR001C, strain nth1, stronger effect = lower value 0.972 | locus YDR069C, strain doa4, stronger effect = lower value 0.983 | locus YDR101C, strain arx1, stronger effect = lower value 0.984 | locus YDR137W, strain rgp1, stronger effect = lower value 0.885 | locus YDR150W, strain NUM1, stronger effect = lower value 0.976 | locus YDR159W, strain sac3, stronger effect = lower value 0.989 | locus YDR162C, strain NBP2, stronger effect = lower value 0.989 | locus YDR195W, strain ref2 0.962 | locus YDR297W, strain sur2, stronger effect = lower value 0.976 | locus YDR318W, strain mcm21, stronger effect = lower value 0.977 | locus YDR334W, strain swr1, stronger effect = lower value 0.973 | locus YDR335W, strain msn5, stronger effect = lower value 0.995 | locus YDR388W, stronger effect = lower value 0.989 | locus YDR392W, strain spt3, stronger effect = lower value 0.959 | locus YDR502C, strain sam2, stronger effect = lower value 0.972 | locus YEL003W, strain gim4, stronger effect = lower value 0.981 | locus YEL037C, strain rad23, stronger effect = lower value 0.989 | locus YEL061C, strain CIN8 (second series), stronger effect = lower value 0.995 | locus YEL061C, strain CIN8, stronger effect = lower value 0.982 | locus YER015W, strain faa2, stronger effect = lower value 0.972 | locus YER016W, strain bim1, stronger effect = lower value 0.982 | locus YER110C, stronger effect = lower value 0.964 | locus YER111C, strain swi4, stronger effect = lower value 0.993 | locus YER155C, strain BEM2 (second series), stronger effect = lower value 0.973 | locus YER155C, strain BEM2, stronger effect = lower value 0.985 | locus YER167W, strain BCK2, stronger effect = lower value 0.961 | locus YFR010W, strain ubp6, stronger effect = lower value 1.01 | locus YGL078C, strain dbp3, stronger effect = lower value 0.965 | locus YGL086W, strain mad1, stronger effect = lower value 0.97 | locus YGL167C, strain pmr1, stronger effect = lower value 0.974 | locus YGL173C, strain kem1, stronger effect = lower value 1 | locus YGL227W, strain vid30, stronger effect = lower value 0.994 | locus YGL240W, strain doc1, stronger effect = lower value 0.943 | locus YGL248W, strain PDE1, stronger effect = lower value 0.987 | locus YGL253W, strain hxk2, stronger effect = lower value 0.993 | locus YGR078C, strain PAC10, stronger effect = lower value 0.989 | locus YGR135W, strain pre9, stronger effect = lower value 0.982 | locus YGR229C, strain SMI1, stronger effect = lower value 1.01 | locus YGR252W, strain gcn5, stronger effect = lower value 1.14 | locus YHR013C, strain ard1, stronger effect = lower value 0.945 | locus YHR027C, strain rpn1, stronger effect = lower value 0.962 | locus YHR030C, strain SLT2, stronger effect = lower value 0.981 and 0.978 | locus YHR079C, strain IRE1 (second series), stronger effect = lower value 0.982 | locus YHR079C, strain IRE1, stronger effect = lower value 0.986 | locus YHR094C, strain hxt1, stronger effect = lower value 0.966 | locus YHR129C, strain ARP1, stronger effect = lower value 0.985 | locus YHR142W, strain chs7, stronger effect = lower value 1.01 | locus YHR200W, strain rpn10, stronger effect = lower value 0.976 | locus YIL066C, strain RNR3, stronger effect = lower value 0.981 | locus YIL073C, strain SPO22, stronger effect = lower value 0.925 | locus YIL125W, strain kgd1, stronger effect = lower value 0.965 | locus YIR030C, strain dcg1, stronger effect = lower value 0.987 | locus YJL092W, strain hpr5, stronger effect = lower value 0.968 | locus YJL095W, strain BCK1 (second series), stronger effect = lower value 0.999 | locus YJL095W, strain BCK1, stronger effect = lower value 0.971 and 0.976 | locus YJL115W, strain asf1, stronger effect = lower value 0.958 | locus YJL129C, strain trk1, stronger effect = lower value 0.957 | locus YJL134W, strain LCB3, stronger effect = lower value 0.983 | locus YJL154C, strain vps35, stronger effect = lower value 0.979 | locus YJL164C, strain tpk1, stronger effect = lower value 0.997 | locus YJL166W, strain qcr8, stronger effect = lower value 0.996 | locus YJL168C, strain set2, stronger effect = lower value 0.977 | locus YJL187C, strain SWE1 (second series), stronger effect = lower value 0.979 | locus YJR043C, strain POL32, stronger effect = lower value 0.995 | locus YJR066W, strain TOR1, stronger effect = lower value 0.993 | locus YJR075W, strain HOC1, stronger effect = lower value 0.992
